The record followed here is PubChem BioAssay AID2429 (National Center for Advancing Translational Sciences (NCATS), 2010).

The list shows a part of the results. Calls of active or inactive are those of the source. The call rests on the fitted dose curve.

The target in this experiment is 15-hydroxyprostaglandin dehydrogenase [NAD(+)] (Homo sapiens) (UniProt P15428). Nature of the experiment: Confirmation qHTS Assay for Inhibitors of HPGD (15-Hydroxyprostaglandin Dehydrogenase). Conditions: recombinant HPGD, NADH fluorescence, PGE2 substrate. An excerpt: Assay Overview: Human 15-Hydroxyprostaglandin dehydrogenase (HPGD) catalyzes the inactivation of prostaglandin E2, and plays a major role in cancer biology by antagonizing the oncogenic potential of cyclooxygenase type 2 (COX2). Assays are available, based on absorbance/fluorescence increase of NADH with the substrate 15-OH prostaglandin E2. Inhibition of HPGD activity was screened by utilizing prostaglandin as an electron donor and NAD+ as an electron acceptor/cofactor. An increase in the fluorescence intensity due to conversion of NAD+ to NADH was used to measure the enzyme activity. This assay is a confirmation screen of primary qHTS protocol (See AID 894). References 1. Myung SJ, Rerko RM, Yan M, Platzer P, Guda K, Dotson A, Lawrence E, Dannenberg AJ, Lovgren AK, Luo G, Pretlow TP, Newman RA, Willis J, Dawson D, Markowitz SD. 15-Hydroxyprostaglandin dehydrogenase is an in vivo suppressor of colon tumorigenesis. Proc Natl Acad Sci U S A. 2006 Aug 8;103(32):12098-102. 2. […]
Buffer: 50 mM Tris-HCl, 0.01% Tween 20, pH 8. […] The plates were immediately transferred to and read 5 times every 30 seconds on ViewLux High-throughput CCD imager (Perkin-Elmer) using 360 nm excitation and 450 nm emission fluorescence protocol. The fluorescence intensity difference between the last and the first time points was used to compute reaction progress.
(In general: Quantitative high-throughput screening tests each substance at several concentrations.)

Sequence of 15-hydroxyprostaglandin dehydrogenase [NAD(+)] (Homo sapiens) (P15428 whole entry, looked up): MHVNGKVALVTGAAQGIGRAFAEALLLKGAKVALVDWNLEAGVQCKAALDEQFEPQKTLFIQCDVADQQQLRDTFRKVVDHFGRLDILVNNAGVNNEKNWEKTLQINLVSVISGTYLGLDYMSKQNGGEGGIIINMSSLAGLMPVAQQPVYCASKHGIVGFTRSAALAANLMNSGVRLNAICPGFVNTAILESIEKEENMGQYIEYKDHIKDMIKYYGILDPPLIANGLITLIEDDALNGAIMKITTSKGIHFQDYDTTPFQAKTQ

For the molecule `CCN(CC)C(=O)c1ccc(NC(=O)c2cc(-n3cnnc3)ccc2Cl)cc1`, the Potency is 7.08 µM (active).
